The text below walks through data of ChEMBL document CHEMBL1157539, “Thousands of chemical starting points for antimalarial lead identification” (Nature, 2010).

One may read the Inhibition as the relative decrease from the control value, in per cent.

The first experiment concerns Plasmodium falciparum. Briefly: GSK_TCMDC: Inhibition of Plasmodium falciparum 3D7 in whole red blood cells, using parasite LDH activity as an index of growth. Test compounds present at 2uM. The class given is functional.
The compound `CCC(=O)Nc1ccc(Nc2nc(C)cc(N3CCCC3)n2)cc1` registered an Inhibition of 91%.

Regarding `CCCC(=O)Nc1ccc(OCCCN(Cc2cccc(C(F)(F)F)c2)c2ccc(C#N)c(C(F)(F)F)c2)cc1`, the Inhibition is 90%.

The compound `COc1ccc2c(-c3ccccc3)noc2c1` registered an Inhibition of 98%. On the same count and under the same terms, next, `O=C(Cc1c[nH]cn1)Nc1cccc(-c2ccc(-c3nc4cc(C(F)(F)F)ccc4[nH]3)s2)c1`: 100%.

The next experiment has as its system Plasmodium falciparum. The experiment in a line: GSK_TCMDC: Inhibition of Plasmodium falciparum Dd2 in whole red blood cells, using parasite LDH activity as an index of growth. Test compounds present at 2uM. It counts as functional.
As to `Br.CCC1N=C(N)N=C(N)N1OCCCOc1c(Cl)cc(Cl)cc1Cl` (centres undefined), the Inhibition turned out to be 96%.

The compound `Cc1cc(-c2ccc3c(c2)CCN(CCC2CCC(NC(=O)/C=C/c4ccccc4F)CC2)CC3)on1.Cl` (centres undefined) registered an Inhibition of 13%. Same read-out and setting: for `CN1CCN(Cc2ccc(-c3ccc4c(Nc5ccc(Oc6ccccc6)cc5)ccnc4c3)o2)CC1` the value was 99%.

`CC(C)N(Cc1cnc2nc(N)nc(N)c2n1)c1ccc(Cl)c(Cl)c1` returned an Inhibition of 98%. On the same count and under the same terms, next, `O=C(CCc1cccnc1)Nc1cccc(-c2ccc(-c3nc4cc(C(F)(F)F)ccc4[nH]3)cc2)c1`: 0%; `Cl.N#CC1(CCCNCCc2ccc(O)cc2)CCCc2c(O)cccc21` (centres undefined): 3%; `N#Cc1ccc(-c2ccc(C(=O)NCCCCN3CCC(c4cc(Br)c5c(c4OCC(N)=O)CCCC5)CC3)cc2)cc1`: 89%. For `COc1cc(CN2CCC(NC(=O)[C@H](Cc3ccccc3)NC(=O)Nc3ccc(Oc4ccccc4)cc3)C2)ccc1O` (some centres undefined), the Inhibition is 0%.

`CS(=O)(=O)c1ccc(CNCc2ccc(-c3cccc(-c4nc5cc(F)ccc5[nH]4)c3)cc2)cc1.O=C(O)C(F)(F)F`: the Inhibition is 74%.

`CCNC(=O)Nc1ccc(N(C)c2ccnc(NC3CC3)n2)cc1`: the Inhibition was 80%. The same measure, in the same setting: next, `Cc1ccc2c(c1)c(-c1ccccc1)c(-c1ccccc1)n2CC(O)CN1CCN(CC=Cc2ccccc2)CC1` (centres undefined): 98%; `COC(=O)c1cccc(CNCc2cccc(-c3cccc(-c4nc5cccc(C)c5[nH]4)c3)c2)c1.O=C(O)C(F)(F)F`: 47%. Still for that read-out and setting: next, `CCN(CC)/C(=N\CCCCCC/N=C(\NC(=N)c1ccc(Cl)cc1)N(CC)CC)NC(=N)c1ccc(Cl)cc1`: 99%. Turning to `CCN(CC)CCN(Cc1ccc(-c2ccc(C(F)(F)F)cc2)cc1)C(=O)CN1C(CCc2cccc(F)c2F)=NS(=O)(=O)c2ccccc21`, the Inhibition is recorded as 49%. Compound `CC(C)(C)CNCC(C)(C)c1nc(-c2ccc(Cl)c(O)c2)c(-c2ccncc2)[nH]1.Cl` gave an Inhibition of 98%.

For the compound `Cc1cc(NC(=O)NCCN2CCC(NS(=O)(=O)c3ccccc3F)CC2)c2ccccc2n1`, the Inhibition came out at 44%. With `CCCCCN1CCCC(NS(=O)(=O)c2ccc(C(=O)Nc3cccc(C(F)(F)F)c3)cc2)C1.O=C(O)C(F)(F)F` (centres undefined), the Inhibition is listed as 3%.

With `O=C1OC2(CCN(C(=O)c3ccc(-n4cnnn4)cc3)CC2)CN1Cc1ccc(Cl)c(Cl)c1`, the Inhibition came to 70%. Same read-out and setting: next, `c1ccc(COc2ccc(COc3ccc(Cn4ccnc4)cc3)cc2)cc1`: 45%; `C=CCOC(=O)N1CCC(CNCc2cccc(-c3cccc(-c4nc5cccc(C)c5[nH]4)c3)c2)C1.O=C(O)C(F)(F)F` (centres undefined): 69%. As to `Br.CCCN(CCCCCCN(CCC)CCc1ccc(O)c(O)c1)CCc1ccc(O)cc1`, the Inhibition came to 5%. Same read-out and setting: for `CC(C)NCc1ccc(-c2ccc(NC(=O)c3cccc(Cl)c3)cc2)cc1.O=C(O)C(F)(F)F` the value was 14%; for `Cc1[nH]c2ccc(-c3ccc(N(C)C)cc3)cc2c(=O)c1Cl`, 96%; for `Cc1cc(NCC2CCN(CC3CCCCC3)C2)nc(Nc2ccc(Br)cc2)n1` (centres undefined), 78%. The same measure, in the same setting: next, `Fc1ccc2[nH]c(-c3cccc(-c4ccc(CN5CCN(c6cnccn6)CC5)cc4)c3)nc2c1.O=C(O)C(F)(F)F`: 31%; `Cc1cc(NCCc2ccccc2)nc(NC(=N)Nc2ccccc2Cl)n1`: 7%. On the same count and under the same terms, for `Cc1cc(NCCC(=O)NCCOc2ccccc2)nc(NCCc2ccc(F)cc2)n1.O=C(O)C(F)(F)F` the value was 4%; for `O=C(Nc1cccc(CN2CCN(C(=O)c3cccc(Cl)c3)CC2)c1)c1ccco1.O=C(O)C(F)(F)F`, 94%; for `O=C(Nc1ccc(Cl)c(C(F)(F)F)c1)c1ccc(C(=O)Nc2ccc(Cl)c(C(F)(F)F)c2)cc1`, 27%.

As for `Cl.Clc1ccc(CCNCCCCCCNCCc2ccc3c(c2)OCO3)cc1`, the Inhibition came out at 11%. Consider `CCCNC(=O)C1Cc2cc(OC)c(OC)cc2C2(N1)C(=O)N(Cc1cccc(OC)c1)c1ccccc12` (centres undefined), for which the Inhibition is on record as 63%. Take `Cc1ccc(NC(=O)NC2CCN(CCCCCNC(=O)/C=C/c3ccc(Cl)c(Cl)c3)CC2)cc1C`: the Inhibition is 25%. On the same count and under the same terms, for `Fc1ccc(Nc2ccnc3cc(-c4cccc(CNCCN5CCOCC5)c4)ccc23)c(Cl)c1` the value was 99%; for `Cc1csc(-c2nonc2NC(=O)COc2ccccc2C(C)C)n1`, 85%; for `O=C(Nc1ccc(-c2ccccc2)cc1)Nc1cccc(Cn2cnc(N3CCCNCC3)cc2=O)c1.O=C(O)C(F)(F)F`, 13%.

Take `O=C(Nc1ccc(-c2cccc(-c3nc4ccccc4[nH]3)c2)cc1)c1cnn2cccnc12`: the Inhibition amounted to 36%. Still for that read-out and setting: for `CCC(=O)Nc1ccc(Nc2nc(C)cc(N3CCCC3)n2)cc1` the value was 2%; for `CCCC(=O)Nc1ccc(OCCCN(Cc2cccc(C(F)(F)F)c2)c2ccc(C#N)c(C(F)(F)F)c2)cc1`, 89%. On the same count and under the same terms, for `COc1ccc2c(-c3ccccc3)noc2c1` the value was 34%; for `O=C(Cc1c[nH]cn1)Nc1cccc(-c2ccc(-c3nc4cc(C(F)(F)F)ccc4[nH]3)s2)c1`, 99%.
